# Screening results: PubChem, several laboratories
# A selection: hits, their analogues and other compounds. The true share with any hit is near 1.5%.
# cytoskel mod: modifiers of F-actin cytoskeleton organization, primary screen, imaging, HUVEC, phalloidin staining, high-content imaging; HUVEC TNFa F-actin phalloidin imaging; inhibition, % at 2 µM; 91,000 compounds, 0.18% hits;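 active = inhibition above the batch mean plus 3 SD and confirmed as a hit by visual image inspection, cut at about 30% in these data, passing the limit was not always enough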
# Measles CPE: compounds protecting cells from measles virus cytopathic effect, primary screen, measles RdRp inhibitor project, single point, MLSMR library, absorbance; protection (pct of control), % at 4 µM; Measles virus-infected cells, CPE protection; 140,000 compounds, 1.5% hits; in the data active = protection mostly above about 24%, no sharp cut-off; inactive = mostly below about 26%
# * hit, by the source's call; · = no result shown.
SMILES,cytoskel mod,Measles CPE
CCOC(=O)c1ccc(S(=O)(=O)NNC(=O)COc2ccccc2C)cc1,·,12.0
Clc1ccc(C2=CSC3=NCCN23)cc1Cl,-19.2,54.5*
Cc1cc(C)n2nc(-c3ccc(F)cc3)nc2n1,·,23.4*
Cc1nnc(SC2CC(=O)N(c3ccccc3)C2=O)s1 (stereo unspecified),-9.1,4.8
Cc1nc(SC2CC(=O)N(c3ccccc3)C2=O)nc2c1CCCC2 (stereo unspecified),·,74.6*
Cc1cc(C(=O)c2ccc(C(C)(C)C)cc2)c(NC(=O)CCl)s1,·,4.9
CN(C(=O)c1ccc2c(=O)n3c(nc2c1)CCCCC3)c1ccccc1,-2.2,4.9
COc1ccc(OC)c(NC(=S)NN2CCN(C)CC2)c1,9.8,1.7
S=C(Nc1ccc(Cl)c(Cl)c1)NC1CCCCC1,12.7,4.0
O=C(NCCN1CCOCC1)c1cc(-c2ccc(Br)cc2)on1,-16.0,12.2
COc1ccccc1CNC(=O)COC(=O)[C@H](Cc1c[nH]c2ccccc12)NC(=O)c1cccs1,·,3.2
CCCCNC(=O)c1onc(CSc2ccc(F)c(F)c2)c1C(=O)O,13.4,6.1
O=C(CSc1nc2ccccc2c(=O)n1CC1CCCO1)NCC1CCCO1 (stereo unspecified),-8.1,4.7
COc1ccccc1Oc1coc2c(CN(C)C)c(O)ccc2c1=O,2.1,0.9
NC(=O)c1sc2nc3c(c(-c4cccs4)c2c1N)CCCCC3,-2.2,60.8*
COc1ccccc1-c1cc(C(F)(F)F)n2ncc(S(=O)(=O)c3ccccc3)c2n1,0.4,4.3
CCOC(=O)c1c(CC(C)C)csc1NC(=O)COC(=O)c1cc(OC)c(OC)cc1[N+](=O)[O-],·,26.8
COc1cccc(C(CC(=O)Nc2cccc3ccccc23)NC(=O)c2ccccc2)c1 (stereo unspecified),-7.6,8.9
CN(C)N1C(N)=C(C#N)C(c2cccnc2)C2=C1CCCC2=O (stereo unspecified),·,14.6
O=C(CSc1nnc(COc2ccccc2F)n1-c1ccccc1)NC1CCS(=O)(=O)C1 (stereo unspecified),·,30.0
O=C(Cc1ccccc1)NNC(=S)Nc1ccc(Cl)cc1,·,19.4*
O=C(CCSCc1cccc(Cl)c1)NCCc1ccc(Cl)cc1,·,3.6
CCOC(=O)c1[nH]c2ccc(OC)cc2c1NC(=S)N1CCN(c2ccccc2)CC1,·,31.0*
COc1ccc(CC(=O)Nc2nc(-c3cccnc3)cs2)cc1,·,34.8*
Oc1ccc(C=Nc2ccccc2-c2nc3ccccc3[nH]2)c(O)c1,·,8.8
SMILES,cytoskel mod,Measles CPE
COc1ccc(C(=O)Nc2ccc(S(=O)(=O)Nc3nccc(C)n3)cc2)cc1OC,·,9.9
Cc1cnn(C(=O)c2cc(-c3ccccc3)nc3ccccc23)c1,-7.8,7.3
COc1cnc(SCc2c(Cl)cccc2Cl)nc1Cl,4.2,25.5
CCCN(CCC)S(=O)(=O)c1ccc(C(=O)NNc2nc(-c3ccccc3)c3cc(Br)ccc3n2)cc1,·,4.1
Cc1ccccc1NC(=O)CCn1c(=O)oc2ccccc21,·,17.1
S=C(Nc1ccccc1)Nc1ccc(Cl)cc1Cl,13.1,15.2
O=C(NCC1CCCO1)c1cccc(N2C(=O)C3C4C=CC(C4)C3C2=O)c1 (stereo unspecified),22.5,6.0
CCN(CC(=O)Nc1ccc(NC(C)=O)cc1)C(=O)/C=C/c1cccs1,·,44.3*
O=C(CSc1ccccc1)NCc1ccccn1,·,14.4
CCc1ccc(C(=O)COC(=O)C(Cc2ccccc2)NC(=O)c2ccc(Cl)cc2)cc1 (stereo unspecified),-14.4,45.0*
CC(=O)NCCn1c(SCC(=O)NCC2CCCO2)nc2ccccc2c1=O (stereo unspecified),11.0,51.8*
CC(/C=C/C=C/c1ccccc1)=N/NC(=O)CNc1ccccc1C,·,10.5
CCC1Oc2ccc(C)cc2N(CC(=O)N2CCN(c3ccc(F)cc3)CC2)C1=O (stereo unspecified),-1.3,28.4*
Brc1ccc(CNCc2cccs2)cc1,·,18.9*
Cc1onc(-c2ccccc2)c1C(=O)NNC(=S)NC(=O)/C=C/c1cccs1,·,13.6
CCOC(=O)c1c(C)nc2c(c1-c1ccc(Cl)cc1)C(=O)CC(C)(C)C2,·,26.5
N#CC1=C2SCC(O)(c3ccccc3)N2C(=O)CC1c1ccccc1F (stereo unspecified),0.2,6.4
NC(=O)CC[C@H](NC(=O)c1ccc(F)cc1)C(=O)OCC(=O)Nc1ccc(N2CCOCC2)cc1,·,7.0
Cc1cc(/C=C2/NC(=O)N(c3ccccc3)C2=O)c(C)n1C(C)C,·,55.0*
COc1ccc(N(CC(O)Cn2cnc3ccccc32)S(=O)(=O)c2ccc(C)cc2)cc1 (stereo unspecified),·,2.0
CCOC(=O)c1c(NC(=O)CSc2nc3ccccc3c(=O)n2-c2ccc(F)cc2)sc(C(C)=O)c1C,·,32.8*
Cc1cccc(-n2nc3c(c2NC(=O)c2ccco2)CSC3)c1C,13.0,27.9*
CC1CCN(S(=O)(=O)c2ccc(S(=O)(=O)N3CCC4(CC3)OCCO4)cc2)CC1,·,13.3
O=C(O)/C=C/c1nc(-c2ccccc2)n2ccccc12,·,9.7
c1ccc(-c2nc(N3CCN(c4ccccc4)CC3)nc(-n3ccnc3)n2)cc1,7.1,38.5*
SMILES,cytoskel mod,Measles CPE
O=C(NNCC(O)COc1ccccc1)c1ccccc1 (stereo unspecified),·,49.0*
CSCc1ccc(C(=O)Nc2cccc(C)c2C)cc1,·,7.6
Cc1cn(Cc2ccccc2)c(=O)[nH]c1=O,-1.1,12.2
COc1cc(OC)nc(-n2ncc(Br)c(Br)c2=O)n1,·,1.6
O=C(CSc1nnc(-c2ccccc2F)n1C1CC1)Nc1cccnc1Cl,·,7.0
COc1ccc(OCCC(=O)NC2=NCCS2)cc1,7.9,1.5
COc1ccc2oc(=O)c(C(C)=O)cc2c1,2.7,42.0*
CNCc1ccccc1OCC(=O)Nc1ccccc1OC,8.9,9.8
O=C(NC(=S)Nc1ncc(Br)cc1Br)c1cncc(Br)c1,4.9,39.8*
CCN(CC)C1=N/C(=C\c2ccc(OC)cc2)C(=O)N1c1ccccc1,·,68.9*
Cc1cccc2nc(CSc3ccccc3N)cn12,3.5,16.3
C/C=C/C(=O)OCC(=O)Nc1cc([N+](=O)[O-])ccc1Cl,·,5.2
Cc1cc(OCC(=O)Nc2ccc(F)c(F)c2)nc(C(C)C)n1,-10.1,11.8
CNc1cc(CSC)nc(SCc2ccc(Cl)cc2Cl)n1,1.4,26.4*
O=C(Nc1cccc(C(F)(F)F)c1)c1cccnc1N1CCOCC1,·,7.8
Cc1cc(-c2csc(N)n2)c(C)n1C,11.2,18.1
CCOc1ccc(-n2c(C)nc3c(cnn3-c3ccc(Cl)cc3)c2=O)cc1,8.2,1.2
COc1ccc(C(=O)Nc2nc(C)c(C(=O)N(C)C)s2)cc1OC,-9.2,35.4*
O=C(NCc1ccco1)c1cccc(NS(=O)(=O)c2ccccc2F)c1,·,13.6
CCC(OC(=O)C(NC(=O)c1ccccc1)c1ccccc1)C(=O)Nc1cc(C)on1 (stereo unspecified),-4.0,47.0*
CCc1c(C)nc2nc(NC(C)=O)[nH]n2c1=O,9.1,4.0
COc1ccc(C(NC(=O)c2ccccc2F)NC(=O)c2ccccc2F)cc1,·,10.2
OCCSc1ncnc2c1oc1ccccc12,-9.4,14.1
Cc1cc(Nc2ccccc2)n(-c2cccc(Cl)c2)n1,-12.7,13.8
